High-throughput results as filed in PubChem BioAssay.
The list is not random: actives were taken first. Their share in the collection is about 2.2%.
Calb FLC = C. albicans growth modulation with fluconazole; C. albicans CaCi-2 (fluconazole-resistant clinical isolate) + fluconazole, Alamar Blue growth, 48 h; growth inhibition, % (test concentration not listed); 300,000 compounds, 0.57% hits;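 active = growth inhibition above about 58% in most replicates, limit read from the data, passing the limit was not always enough; inconclusive = exactly half the replicates above a set limit; inactive = most replicates below a set limit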;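 note: all wells also contain fluconazole at 8 µg/ml as a sub-toxic cotreatment; 0% = median of DMSO wells and 100% = median of geldanamycin control wells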
Shn3 inh set2 = inhibitors of Schnurri-3 3'UTR reporter in osteoblasts | Clone20 osteoblast Shn3 3'UTR firefly luciferase, 24 h | inhibition, % at 12.5 µM | 360,000 compounds, 0.52% hits;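 active = mean inhibition of at least 75% with every replicate also reaching 75%; inconclusive = mean inhibition at least 75% but some replicate below; inactive = mean inhibition below 75%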;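 note: 0% = median of neutral control wells and 100% = pilot-screen positive control compound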
CSC inhib = cancer stem cell inhibition; cancer stem cell-like cells viability, luminescence; inhibition, % at 7.5 µM; 300,000 compounds, 1.1% hits; in the data active = inhibition above about 75%; inconclusive = no clear call, values can overlap the other calls; tested in HMLE shEcad cells
Beta apoptosis = blocks beta cell apoptosis; 300,000 compounds, 0.8% hits; AID 435005; INS-1E cytokine-induced death, ATP luminescence, 48 h; percent of positive-control rescue, neutral wells zero; protection from apoptosis, % (test concentration not listed);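 active = Every replicate reaches about 75%, or at least half do and their mean reaches it too, limit read from the data; inconclusive = At least half of replicates reach the limit but their mean does not; inactive = Under half of replicates reach the limit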;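 note: 0% = cytokine-treated negative control wells and 100% = positive control rescue; higher means more ATP so stronger rescue from cytokine killing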
PfHsp90 yeast 2 = growth inhibition of yeast expressing Plasmodium Hsp90; 310,000 compounds, 0.32% hits; S. cerevisiae expressing PfHsp90, BacTiter-Glo ATP, 48 h; yeast lacking PDR1 and PDR3 efflux regulators; inhibition, % at 9.4 µM; AID 504621;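 active = every replicate shows inhibition above about 80%, whatever the replicate mean, limit read from the data; inconclusive = mean inhibition reaches the set limit but some replicate falls short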;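 note: 0% = DMSO neutral controls and 100% = 20 µM radicicol positive controls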
* marks the source's active call; other numbers are inactive results; ? = inconclusive; nt = no result given.

SMILES	Calb FLC	Shn3 inh set2	CSC inhib	Beta apoptosis	PfHsp90 yeast 2
O=C(Nc1ccncc1)Nc1cccc(C(F)(F)F)c1	-4	8	-9	5	19
CC(=O)C(=Cc1ccc(C(=O)O)cc1)C(C)=O	-14	27	-11	nt	-13
Cc1cc(Br)c(NC(=O)COC(=O)CC2CC3CCC2C3)c(Br)c1 (configuration not stated)	nt	4	-17	-1	-14
CN1/C(=C\C(=O)c2ccco2)C(C)(C)c2ccccc21	0	79	36	99*	22
Oc1c(Cl)cc(Cl)cc1/C=C/c1ccc2cccc(O)c2n1	0	8	15	17	20
CC1(C)N=C(SCC(=O)Nc2ccc(Cl)cc2Cl)C(c2ccccc2)=N1	8	9	3	-7	99*
O=C(COC(=O)C1CCN(C(=O)c2ccc(Cl)cc2)CC1)Nc1ccccc1F	nt	-1	-10	-3	26
CCOc1cc(/C=N/Nc2nc(C)cc(=O)[nH]2)ccc1O	-9	-8	-6	2	-18
COc1ccc(CN(C)Cc2cc(=O)n3ccsc3n2)c(OC)c1OC	0	10	-6	-2	20
COc1ccc(C(C)(O)c2nc(-c3cnc4ccccc4c3)cs2)cc1 (configuration not stated)	nt	5	nt	nt	nt
CC(C)S(=O)(=O)C/C(N)=N/OC(=O)c1cc(Cl)cc(Cl)c1	33	6	8	-3	6
Cc1ccc(C2=NC(C)(C)N=C2SCC(=O)Nc2ccc(Cl)cc2)cc1	16	6	-7	2	134*
CO/N=C/c1cccn1-c1nccc(N(C)C)c1C#N	17	8	1	-7	-31
COc1cc(NC(=O)c2cc3ccccc3cc2O)c(OC)cc1Cl	-6	43	76*	111*	-6
CCOc1ccc(NC(=O)NNC(=O)c2ccc3ccccc3c2O)cc1	85*	-4	-9	-3	-1
CCCOc1ccc2c(c1)C(=NN=C(N)N)c1cc(OCCC)ccc1-2	10	27	112*	8	0
Cc1ccc(S(=O)(=O)NC(=O)C2(C)CCN2C(=O)c2ccc(C(F)(F)F)nc2C)cc1 (configuration not stated)	nt	-37	nt	nt	nt
COc1ccc(OC)c(-c2csc(N(CC3CCCO3)C(=O)C3CCCCC3)n2)c1 (configuration not stated)	-19	5	78*	3	-14
Cc1cccc(NC(=O)Cn2cc(C(=O)C3CC3)c3ccccc32)c1C	0	87*	-3	18	12
CC(C)(C)c1nn(-c2ccccc2)c2[nH]c(=O)c(CNCc3ccco3)cc12	-5	-1	nt	0	-4
CCN(CC)c1ccc(/C=N/Nc2nc(C)cc(=O)[nH]2)c(O)c1	102*	83	17	61	-15
CCCOc1ccc(C(=O)N2CCN(c3ccc(N)cc3Cl)CC2)cc1	-19	6	76*	4	21
C=C(C)COc1ccc(-c2n[nH]c(C)c2-c2ccc(OC)c(OC)c2)c(O)c1	1	16	81*	21	-6
O=C(Nc1ccc2c(c1)OCO2)c1cc(-c2ccc(O)cc2)on1	-11	-5	101*	nt	-4
Cc1ccc2[nH]c(C)c(/C=C/c3cc[n+](C)cc3)c2c1	94*	25	15	72	14
SMILES	Calb FLC	Shn3 inh set2	CSC inhib	Beta apoptosis	PfHsp90 yeast 2
CCOC(=O)Nc1sc2c(c1C(=O)OCC)CCC2	14	3	-7	0	9
Clc1c(Cl)c(Cl)c2n[nH]nc2c1Cl	45	7	36	-3	6
N#C/C(=C(/O)c1ccc2c(c1)OCO2)c1nc2cc(C(F)(F)F)ccc2s1	20	-27	79*	15	-7
O=C(Nc1sc2c(c1C(=O)c1ccc(Cl)cc1)CCCC2)c1cccnc1	84*	2	nt	4	nt
C=C1[C@@H](O)[C@@H]2O[C@]3(CC[C@H](/C=C/[C@@H](C)[C@@H]4CC(C)=CC5(O[C@H](C[C@@](C)(O)C(=O)OC)CC[C@H]5O)O4)O3)CC[C@H]2O[C@@H]1[C@@H](O)C[C@H](C)[C@H]1OC2(CCCCO2)CC[C@H]1C (some centres not stated)	nt	nt	77*	108*	nt
Cc1cccc(OCC(=O)NNC(=O)c2ccc3nc[nH]c3c2)c1	nt	1	-21	0	10
CN(C)C(=O)CNC(=O)CN1C(=O)NC2(CCCc3sccc32)C1=O (configuration not stated)	3	4	-24	-2	32
Cc1ccc(Cc2c(C)c(C#N)c3[nH]c4ccccc4n3c2=O)cc1	26	10	32	77*	-18
O=[N+]([O-])c1ccccc1N=Nc1c(O)[nH]c2ccc(F)cc12	nt	85*	nt	nt	-5
Oc1ccccc1/C=N/Nc1nccnc1Cl	97*	?	88*	94*	nt
C#CCOCCOCCOCCNc1nc(N2CCN(C(=O)CCCCCCCCCCNC(=O)[C@H](CCCCN)n3cc(CCO)nn3)CC2)nc(N2CCN(C(=O)CCCCCCCCCCNC(=O)[C@@H]([C@H](C)O)n3cc(C)nn3)CC2)n1	nt	10	-1	-5	31
N=c1c2c(n(Cc3ccc(Br)cc3)c3c1CCC3)CCCC2	21	82	13	115*	-1
COc1ccc2oc(=O)c(-c3csc(Nc4cccc(O)c4)n3)cc2c1	-17	-35	nt	nt	103*
CCNC(=O)N(C)C[C@H]1N[C@@](CC)(C(=O)OC)[C@H]2C(=O)N(C)C(=O)[C@@H]12	nt	-10	-4	-1	19
Cc1cc2oc3ccc(NCCCn4ccnc4)cc3c(=O)c2cc1C	86*	-22	56	nt	1
CC(C)Cc1cc(C(=O)N2N=C(C(F)F)CC2(O)C(F)F)c2ccccc2n1 (configuration not stated)	4	4	7	9	nt
C=C1CC(COc2ccc3c(C)c(Cl)c(=O)oc3c2)(c2ccccc2)OC1=O (configuration not stated)	nt	96*	nt	nt	-36
NC(=S)N/N=C/c1ccc(-c2cc(Cl)cc(Cl)c2)o1	?	-11	20	-2	-34
O=[N+]([O-])c1c(NCCCO)cc(Sc2nc3ccccc3s2)c2nonc12	39	90*	-4	0	nt
C=C(C)[C@@H]1CC[C@]2(C(=O)O)CC[C@]3(C)[C@H](CC[C@@H]4[C@@]5(C)CC[C@H](O)C(C)(C)[C@@H]5CC[C@]43C)[C@@H]12	nt	-2	84*	nt	-12
CC(=O)Oc1ccc([C@@H]2COc3c(ccc4c3C=CC(C)(C)O4)C2)c(OC(C)=O)c1	-3	-66	-6	-2	-77
O=C(Nc1ccc(OC(F)F)cc1)Nc1cccc(C(F)(F)F)c1	-18	-1	71	78*	17
O=[N+]([O-])c1ccc(N/N=C/c2sc(N3CCOCC3)nc2-c2ccccc2)c(S(=O)(=O)Nc2ccc(Cl)cc2)c1	-4	91*	nt	nt	-25
OCCC1CN(C2CCC2)CCN1Cc1ccc(F)c(F)c1 (configuration not stated)	0	-1	-5	-4	0
Brc1cccc(CSc2nnc(-c3ccncc3)o2)c1	81*	16	21	-7	-9
CCc1ccc(C(=O)COC(=O)c2cccnc2Cl)cc1	12	-3	nt	-6	1
CN(Cc1cccs1)C(=O)c1cccc(S(=O)(=O)N2CCCCCC2)c1	nt	7	-5	-9	8
